# Literature values in PubChem BioAssay AID977611.
# Out of some 3,900 compounds screened, about 3,900 (100%) were called active. No cut-off is given here; in the data, nearly all actives have Kd up to about 4200 µM. So high a share suggests a set chosen from earlier hits. The list shows a part of the results. Where a SMILES comes first, the peptide text is derived from it. Residues, ends and D or L forms follow the SMILES beside them.
# Assay: PubChem AID 977611
# Conditions: PDB protein-ligand complexes, literature Kd
compound,measurement,setting,value
O=C(CO)[C@@H](O)[C@H](O)[C@H](O)CO[P+](O)(O)O,Kd,"protein: Glucokinase regulatory protein, PDB entry 3w0l",0.095 µM (active)
O=C(CO[P+](O)(O)O)NO,Kd,"protein: Fructose-bisphosphate aldolase, PDB entry 4del",0.0211 µM (active)
O=C(O)[C@H](O)CO[P+](O)(O)O,Kd,"protein: human phosphoglycerate kinase, PDB entry 3c39",109 µM (active)
O=C(O)CO[P+](O)(O)O,Kd,"protein: TRIOSEPHOSPHATE ISOMERASE (A198V, C202A, C222N mutation), PDB entry 4bi6",113 µM (active)
same,Kd,"protein: TRIOSEPHOSPHATE ISOMERASE (C202A mutation), PDB entry 4bi7",26.4 µM (active)
O=C(O)c1ccc(-c2ccc(C(=S)NCc3ccc(-c4ccnn4-c4ccc(Cl)c(Cl)c4)cc3)c(Cl)c2)o1,Kd,"protein: Replication protein A 70 kDa DNA-binding subunit, PDB entry 4lwc",0.19 µM (active)
COCCO[C@@H]1COCCOC[C@H]1OCCOC,Kd,"protein: METAL-BINDING PROTEIN YODA, PDB entry 4aw8",0.022 µM (active)
C[C@@H](O)[C@H](NC(=O)[C@@H]1CCCN1C(=O)[C@H](CO[P+](O)(O)O)NC(=O)[C@H](Cc1ccc(O)cc1)NC(=O)[C@H](CO)NC(=O)[C@@H]1CCCN1)C(=O)N[C@@H](CO[P+](O)(O)O)C(=O)N1CCC[C@H]1C=O,Kd,"protein: CTD INTERACTING DOMAIN of RNA processing factor SCAF8(R112T), PDB entry 3d9p",29 µM (active)
C[C@@H](O)[C@H](NC(=O)[C@@H]1CCCN1C(=O)[C@H](CO[P+](O)(O)O)NC(=O)[C@H](Cc1ccc(O)cc1)NC(=O)[C@H](CO)NC(=O)[C@@H]1CCCN1)C(=O)N[C@@H](CO)C(=O)N1CCC[C@H]1C(=O)N[C@@H](CO)C(=O)O,Kd,"protein: Rtt103 CTD-interacting domain, PDB entry 2l0i",15 µM (active)
C[C@@H](O)[C@H](NC(=O)[C@@H]1CCCN1C(=O)[C@H](CO)NC(=O)[C@H](Cc1ccc(O)cc1)NC(=O)[C@H](CO)NC(=O)[C@@H]1CCCN1)C(=O)N[C@@H](CO)C(=O)N1CCC[C@H]1C(=O)N[C@H](C=O)CO (H-PSYSPTSPS-aldehyde),Kd,"protein: CTD INTERACTING DOMAIN of RNA processing factor SCAF8(N15M/Y17M), PDB entry 3d9o",1000 µM (active)
NC(=S)Nc1ccc(C[C@H](CN(CC(=O)O)[C@H]2CCCC[C@@H]2N(CC(=O)O)CC(=O)O)N(CC(=O)O)CC(=O)O)cc1,Kd,"protein: Neutrophil gelatinase-associated lipocalin (mutation), PDB entry 4iaw",0.000234 µM (active)
same,Kd,"protein: Neutrophil gelatinase-associated lipocalin (mutation), PDB entry 4iax",0.000273 µM (active)
N#CCCNc1nonc1-c1nc2ccccc2n1CC(=O)c1ccc(N)cc1,Kd,"protein: Tubulin, PDB entry 4o2a",1.8 µM (active)
CC(C)C[C@H](NC(=O)[C@@H]1CCCN1C(=O)CNC(=O)[C@H](Cc1ccccc1)NC(=O)[C@@H](N)CC(=O)O)C(=O)N[C@H](C(=O)NCC(=O)N[C@@H](C)C(=O)O)C(C)C (H-DFGPLVGA-OH),Kd,"protein: ?-adaptin ear domain of GGA3, PDB entry 1p4u",5 µM (active)
CC[C@H](C)[C@H](N)C(=O)N[C@@H](CO)C(=O)N[C@@H](CCCNC(N)N)C(=O)N[C@@H](CO)C(=O)N[C@H](C(=O)N[C@@H](CO[P+](O)(O)O)C(=O)N1CCC[C@H]1C(=O)N[C@H](C(=O)N[C@@H](Cc1ccccc1)C(=O)N[C@@H](CC(N)=O)C(=O)N[C@@H](CCCCN)C(=O)N[C@@H](CCC(N)=O)C(=O)O)[C@@H](C)O)[C@@H](C)O,Kd,"protein: Breast cancer type 1 susceptibility protein, PDB entry 1t29",0.9 µM (active)
CC(C)[C@H](NC(=O)[C@H](CCCNC(N)N)NC(=O)[C@@H](NC(=O)[C@@H]1CCCN1)[C@@H](C)O)C(=O)N[C@@H](CO)C(=O)N[C@@H](CO[P+](O)(O)O)C(=O)N1CCC[C@H]1C(=O)N[C@H](C(=O)N[C@@H](Cc1ccccc1)C(=O)NCC(=O)N[C@@H](C)C(=O)N[C@H](C(=O)O)[C@@H](C)O)C(C)C,Kd,"protein: Breast cancer type 1 susceptibility protein, PDB entry 1y98",3.7 µM (active)
